Drawing on PubChem BioAssay AID2061317 (National Center for Advancing Translational Sciences (NCATS), 2025), this text covers Potency for seven compounds.

SMILES strings stand for the structures. Results filed as inconclusive are left out. The source made the active and inactive calls. Calls come from the whole dose curve; as a rule, active = well fitted inhibition curve with a large enough effect; inconclusive = small, poorly fitted or top-dose-only effect; inactive = flat fitted curve, though single readings scatter.

This assay is described as follows: Identification of antibody-drug conjugate (ADC) payloads which are substrates of ATP-binding cassette drug efflux transporters: ABCB1-HEK293-MDR-19 cell line with tariquidar. As to conditions: HEK293 ABCB1 (MDR-19) + tariquidar, CellTiter-Glo viability, 48 h. The text has this: Antibody-drug conjugates (ADCs) feature an antibody recognizing a specific protein joined to a potent toxic payload. Numerous antibody-drug conjugates have received FDA approval; however, clinical resistance arises. Resistance mechanisms include decreased expression or mutation of the antibody target, impaired payload release, or increased expression of ATP-binding cassette (ABC) efflux transporters associated with multidrug resistance. We therefore sought to characterize the interaction of ABC multidrug transporters with ADC payloads. We performed a high-throughput screen with 27 common ADC payloads using cells lines expressing ABC transporters P-glycoprotein (P-gp, encoded by ABCB1) or ABCG2 (encoded by ABCG2). Confirmatory assays were also performed using cells transfected to express P-gp, ABCG2, or MRP1 (encoded by ABCC1). Several commonly used ADC payloads were substrates of P-gp, including calicheamicin gamma1, monomethyl auristatin E, DM1, and DM4. All the pyrrolobenzodiazepines tested - SJG136, SGD-1882, SG2057, and SG3199 - were substrates of P-gp, ABCG2, and MRP1. […] These findings highlight the risk of transporter-mediated resistance with certain ADC payloads and underscore the importance of selecting payloads that evade ABC transporter recognition in future ADC development.
HEK-293 cells were transfected with empty vector (pcDNA) or vector containing the human ABCB1 (MDR-19), ABCG2 (R-5), or ABCC1 gene (MRP1) and were maintained in EMEM with 2 mg/mL G418 added to maintain transporter expression. The HeLa derivative KB-3-1 and the P-gp overexpressing KB-8-5-11 subline were maintained in DMEM; KB-8-5-11 additionally received 100 ng/mL colchicine. H460 parental cells were obtained from the Division of Cancer Treatment and Diagnosis Tumor Repository, National Cancer Institute at Frederick, MD and were cultured in RPMI. The ABCG2 expressing subline H460 MX20 was generated by selecting H460 cells in 20 nM mitoxantrone. Media in all cases was supplemented with 10% FBS and 1% penicillin-streptomycin. We explored 27 common ADC payloads, in two orthogonal, paired cell line sets-a drug selected and transfected set for each transporter--to identify substrates of the ABC transporters P-gp and ABCG2. Compounds were sourced from Levena Biopharma (San Diego, CA), Selleck Chem (Houston, TX), ChemieTek (Indianapolis, IN), or Microsource Discovery Systems (Gaylordsville, CT). Screening was performed as previously described. Briefly, cells were plated at a density of 500 cells/well in 1536 well plates with compounds added using a 1536-head pin tool (Kalypsys, San Diego CA). Cells were incubated with cytotoxic drugs and processed with CellTiter Glo reagent (Promega, Madison, WI) to determine viability after 48 hours. P-gp substrates were identified by comparing compound activity between paired sets of low-expressing (sensitive) and over-expressing (resistant) cell lines.
Background: ATP-based viability assays read luminescence as a measure of living cells.
`COc1cccc2c1C(=O)c1c(O)c3c(c(O)c1C2=O)C[C@@](O)(C(=O)CO)CC3OC1CC(N2CCOC(OC)C2)C(O)C(C)O1` (some centres not stated): the Potency was 1.3 nM (active).

In the case of `COc1cc2cc(c1Cl)N(C)C(=O)C[C@H](OC(=O)[C@H](C)N(C)C(=O)CCC(C)(C)S)[C@]1(C)OC1[C@H](C)C1C[C@@](O)(NC(=O)O1)[C@H](OC)/C=C/C=C(\C)C2` (some centres not stated), the Potency was 1.2 nM (active). With `COc1cc2cc(C(=O)N3C[C@@H](CCl)c4c3cc(O)c3ccccc43)[nH]c2c(OC)c1OC`, the Potency was 1.7 nM (active).

As to `CC[C@@]1(O)C(=O)OCc2c1cc1n(c2=O)Cc2cc3ccccc3nc2-1`, the Potency was 13.3 nM (active). In the case of `CC[C@H](C)[C@H](NC(=O)[C@H]1CCCCN1C)C(=O)N(C)[C@H](C[C@@H](OC(C)=O)c1nc(C(=O)N[C@@H](Cc2ccccc2)C[C@H](C)C(=O)O)cs1)C(C)C`, the Potency is 3.3 nM (active). For `COc1cc2cc(c1Cl)N(C)C(=O)C[C@H](OC(=O)C(C)C)[C@]1(C)O[C@H]1[C@H](C)[C@@H]1C[C@@](O)(NC(=O)O1)[C@H](OC)C=CC=C(C)C2`, the Potency was 0.3 nM (active). The figure for `CC[C@H](C)[C@@H]([C@@H](CC(=O)N1CCC[C@H]1[C@H](OC)[C@@H](C)C(=O)N[C@H](C)[C@@H](O)c1ccccc1)OC)N(C)C(=O)[C@@H](NC(=O)[C@H](C(C)C)N(C)C)C(C)C` is 1.3 nM (active).
